Results on 9 compounds are retold here after PubChem BioAssay (Tox21).

Results filed as inconclusive are left out. The source holds several records for some structures; these can differ, active in one and inactive in another. Calls of active or inactive are those of the source. Unless noted, the call rests on the fitted dose curve; in most records, active means well fitted curve in the direction sought with a large enough effect in the repeat runs; inconclusive means weak or mixed curves; inactive means no such curve, though single readings can be large; an effect the other way counts as inactive or inconclusive.

A short description of assay [1]: qHTS assay to identify aromatase inhibitors - cell viability counter screen (AID 743084).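 Further: cells stimulated with testosterone during compound exposure; nearly all actives have a fitted effect of over 55% in size.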
Assay [2] deals with Aryl hydrocarbon receptor (Homo sapiens) (UniProt P35869). Kind of assay: qHTS assay to identify small molecule that activate the aryl hydrocarbon receptor (AhR) signaling pathway (AID 743085). Further: nearly all actives have a fitted effect of over 15% in size. Further: potency means the concentration at half of the fitted maximal effect.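 On activation: HG2L7.5c1 human HepG2 liver cells with stably integrated DRE-driven firefly reporter; series mostly up to about 70 µM.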 In outline: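 HepG2 cells stably carrying a 20-DRE firefly luciferase reporter (HG2L7.5c1) treated with compound for 24 hr at 37C. Luciferase read by ONE-Glo luminescence, with CellTiter-Fluor viability read first.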

A short description of assay [3]: qHTS assay to identify small molecule that activate the aryl hydrocarbon receptor (AhR) signaling pathway - cell viability counter screen (AID 743086). Further: series mostly up to about 70 µM; nearly all actives have a fitted effect of over 45% in size. The method, boiled down:
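HepG2-AhR-luc (HG2L7.5c1) cells, 4000/well, were preincubated 5 h at 37C, exposed to compound in qHTS format for 24 hr at 37C, then given CellTiter-Fluor for 30 min; viability was read as fluorescence in the reporter wells.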

Assay [4] deals with Peroxisome proliferator-activated receptor gamma (Homo sapiens) (UniProt P37231). Kind of assay: qHTS assay to identify small molecule agonists of the peroxisome proliferator-activated receptor gamma (PPARg) signaling pathway (AID 743094; active means well fitted activation curve with a large enough effect in the signal ratio in the repeat runs, not every such curve was filed as active; the % refers to the signal ratio). The method, boiled down: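 Cells from the PPARg UAS-bla HEK293H line are plated and incubated 5 h at 37C. Compounds in DMSO are pinned in and left 17 h at 37C. LiveBLAzer B/G substrate is then added for 1 h at room temperature before fluorescence is measured.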

Assay [5] is described as follows: qHTS assay to identify small molecule antagonists of the peroxisome proliferator-activated receptor gamma (PPARg) signaling pathway - cell viability counter screen (AID 743194). Further: nearly all actives have a fitted effect of over 55% in size. The method, boiled down: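 PPARg-UAS-bla HEK293H cells were plated, rested 5 h at 37 C, then treated with compounds plus rosiglitazone (50 nM final) for 17 h at 37 C; viability was then read by CellTiter-Glo luminescence after 30 min at room temperature.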

Assay [6] is described as follows: qHTS assay for small molecule agonists of the antioxidant response element (ARE) signaling pathway (AID 743202; active means well fitted activation curve with a large enough effect in the signal ratio in the repeat runs, not every such curve was filed as active; the % refers to the signal ratio; further: potency means the concentration at half of the fitted maximal effect). In outline:
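Steps: seed ARE-bla HepG2 cells (2,000/well); incubate 5 h at 37 C; add compounds by pin tool; incubate 16 h at 37 C; add FRET substrate; read fluorescence after 2 h at RT.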

Assay [7] in a line: qHTS assay for small molecule agonists of the antioxidant response element (ARE) signaling pathway - cell viability counter screen (AID 743203; calls by dose curve; further: nearly all actives have a fitted effect of over 55% in size). In outline:
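Cytotoxicity was tested in parallel with the ARE reporter screen. ARE-bla HepG2 cells were exposed to compounds for 16 hrs, and viability was taken from CellTiter-Glo luminescence.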

Assay [8] in a line: qHTS assay for small molecule activators of the heat shock response signaling pathway - cell viability counter screen (AID 743209). Further: nearly all actives have a fitted effect of over 50% in size. In outline:
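Cytotoxicity counter screen run in parallel with the HSE beta-lactamase reporter, using the same wells. HeLa HSE-bla cells received compound for 5 h at 37 C; ATP-based CellTiter-Glo luminescence was measured after 30 min at room temperature.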

A short description of assay [9]: qHTS assay for small molecule activators of the heat shock response signaling pathway (AID 743210; active means well fitted activation curve with a large enough effect in the signal ratio in the repeat runs, with a control signal flat, not every such curve was filed as active; the % refers to the signal ratio;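 further: HeLa cells with beta-lactamase reporter driven by heat shock elements; series mostly up to about 63 µM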). In outline:
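Activation of heat shock element-controlled beta-lactamase expression is measured in HeLa cells by LiveBLAzer FRET fluorescence, with compound exposure lasting 5 h at 37 C and substrate loading 2.5 h at room temperature.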

The nature of assay [10]: qHTS assay to identify small molecule agonists of the peroxisome proliferator-activated receptor delta (PPARd) signaling pathway - cell viability counter screen (AID 743211). Further: nearly all actives have a fitted effect of over 55% in size. The method, boiled down: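 PPARd-bla HEK293H cells (3000/well) were pre-incubated 5 h at 37 C, then exposed to compound for 17 h at 37 C. After 2 h with LiveBLAzer substrate, CellTiter-Glo was added to the same wells; luminescence read after 30 min at room temperature.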

Assay [11] addresses Peroxisome proliferator-activated receptor delta (Homo sapiens) (UniProt Q03181). Kind of assay: qHTS assay to identify small molecule agonists of the peroxisome proliferator-activated receptor delta (PPARd) signaling pathway (AID 743212; calls by dose curve). The method, boiled down: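 Cells expressing a UAS-driven beta-lactamase reporter (PPARd-bla HEK293H) were given test compounds after a 5 h settle and kept at 37 C. Reporter activity was then measured as FRET fluorescence using LiveBLAzer B/G substrate.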

Assay [12] is described as follows: qHTS assay to identify small molecule antagonists of the peroxisome proliferator-activated receptor delta (PPARd) signaling pathway - cell viability counter screen (AID 743213). Further: nearly all actives have a fitted effect of over 50% in size. In outline:
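Cytotoxicity counter screen: CellTiter-Glo luminescence read 30 min after addition, in the same wells as the reporter assay. There, PPARd UAS-bla HEK293H cells (3000/well) were treated 17 h at 37 C with compound and 300 nM L165041.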

Assay [13] addresses Peroxisome proliferator-activated receptor delta (Homo sapiens) (UniProt Q03181). In words: qHTS assay to identify small molecule antagonists of the peroxisome proliferator-activated receptor delta (PPARd) signaling pathway (AID 743215; active means well fitted inhibition curve with a large enough effect in the signal ratio in the repeat runs, not every such curve was filed as active; the % refers to the signal ratio;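 further: cells stimulated with agonist L165041 at 300 nM final during compound exposure; series mostly up to about 62 µM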). In outline:
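Cells: HEK293H with a UAS-driven beta-lactamase reporter responsive to PPARd. Compounds were co-added with L165041 (300 nM, final) and incubated 17 h at 37 C before a 2 h room-temperature FRET substrate step and fluorescence reading.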

In assay [14] the target is Bile acid receptor (Homo sapiens) (UniProt Q96RI1). Kind of assay: qHTS assay to identify small molecule antagonists of the farnesoid-X-receptor (FXR) signaling pathway (AID 743217; active means well fitted inhibition curve with a large enough effect in the signal ratio in the repeat runs, not every such curve was filed as active; the % refers to the signal ratio). In outline:
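Cells carrying a UAS-driven beta-lactamase reporter (GeneBLAzer FXR-UAS-bla HEK 293T) were plated and rested 5 h at 37 °C. Compounds in DMSO were added alongside chenodeoxycholic acid agonist at 50 uM final and left 16 h at 37 °C before FRET substrate readout.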

Assay [15] shares this target. Kind of assay: qHTS assay to identify small molecule agonists of the farnesoid-X-receptor (FXR) signaling pathway (AID 743220; active means well fitted activation curve with a large enough effect in the signal ratio in the repeat runs, not every such curve was filed as active; the % refers to the signal ratio). The method, boiled down: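 FXR-UAS-bla HEK 293T cells carrying a UAS-driven beta-lactamase reporter were plated for 5 h at 37C/5% CO2, then exposed to DMSO-dissolved Tox21 10K compounds for 16 h at 37C. A LiveBLAzer B/G FRET substrate was loaded for 2 h at room temperature before fluorescence reading.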

Assay [16] can be described thus: qHTS assay to identify small molecule antagonists of the farnesoid-X-receptor (FXR) signaling pathway - cell viability counter screen (AID 743221; active means well fitted cell-killing curve with a large enough effect in the repeat runs, not every such curve was filed as active; further: nearly all actives have a fitted effect of over 50% in size). The method, boiled down: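 GeneBLAzer FXR-UAS-bla HEK 293T cells, compound plus chenodeoxycholic acid (50 uM final), 16 h at 37 C. CellTiter-Glo added to the same wells after the beta-lactamase read; luminescence read after 30 min at room temperature as viability.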

The target in assay [17] is Vitamin D3 receptor (Homo sapiens) (UniProt P11473). In words: qHTS assay to identify small molecule agonists of the vitamin D receptor (VDR) signaling pathway (AID 743222; calls by dose curve). The method, boiled down: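 Cells carrying a VDR-driven beta-lactamase reporter are seeded at 2,000 per well and rested 4 h. Compounds in DMSO are added for 16 h at 37C, and FRET substrate fluorescence is measured after 2 h at room temperature.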

Assay [18] has the same target. Kind of assay: qHTS assay to identify small molecule antagonists of the vitamin D receptor (VDR) signaling pathway (AID 743223; active means well fitted inhibition curve with a large enough effect in the signal ratio in the repeat runs, not every such curve was filed as active; the % refers to the signal ratio). The method, boiled down:
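VDR-bla cells were treated with compound plus 3 nM final 1alpha,25-dihydroxyvitamin D3 for 16 h at 37C. Beta-lactamase reporter read by B/G FRET substrate fluorescence after 2 h at room temperature. qHTS format.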

Assay [19] has as its target Peroxisome proliferator-activated receptor gamma (Homo sapiens) (UniProt P37231). Kind of assay: qHTS assay to identify small molecule antagonists of the peroxisome proliferator-activated receptor gamma (PPARg) signaling pathway (AID 743191; calls by dose curve; further: series mostly up to about 63 µM; nearly all actives have a fitted effect of over 30% in size). In outline: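 GeneBLAzer PPARg UAS-bla HEK293H cells carrying a UAS-driven beta-lactamase reporter were plated at 3000 cells/well, preincubated 5 h at 37C, then given compound for 17 h at 37C; LiveBLAzer B/G FRET substrate was read after 1 h at room temperature.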

Assay [20] in a line: qHTS assay to identify small molecule agonists of the farnesoid-X-receptor (FXR) signaling pathway - cell viability counter screen (AID 743218). Further: nearly all actives have a fitted effect of over 45% in size. In outline: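 Cells were seeded, left 5 h at 37 C and 5% CO2, then dosed with compound in DMSO for 16 h. After the beta-lactamase FRET read, CellTiter-Glo was added and luminescence measured 30 min later.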
On the % scale 0 is the no-effect control and ±100 the full control effect.

Sequence of Aryl hydrocarbon receptor (Homo sapiens) (P35869 whole entry, looked up): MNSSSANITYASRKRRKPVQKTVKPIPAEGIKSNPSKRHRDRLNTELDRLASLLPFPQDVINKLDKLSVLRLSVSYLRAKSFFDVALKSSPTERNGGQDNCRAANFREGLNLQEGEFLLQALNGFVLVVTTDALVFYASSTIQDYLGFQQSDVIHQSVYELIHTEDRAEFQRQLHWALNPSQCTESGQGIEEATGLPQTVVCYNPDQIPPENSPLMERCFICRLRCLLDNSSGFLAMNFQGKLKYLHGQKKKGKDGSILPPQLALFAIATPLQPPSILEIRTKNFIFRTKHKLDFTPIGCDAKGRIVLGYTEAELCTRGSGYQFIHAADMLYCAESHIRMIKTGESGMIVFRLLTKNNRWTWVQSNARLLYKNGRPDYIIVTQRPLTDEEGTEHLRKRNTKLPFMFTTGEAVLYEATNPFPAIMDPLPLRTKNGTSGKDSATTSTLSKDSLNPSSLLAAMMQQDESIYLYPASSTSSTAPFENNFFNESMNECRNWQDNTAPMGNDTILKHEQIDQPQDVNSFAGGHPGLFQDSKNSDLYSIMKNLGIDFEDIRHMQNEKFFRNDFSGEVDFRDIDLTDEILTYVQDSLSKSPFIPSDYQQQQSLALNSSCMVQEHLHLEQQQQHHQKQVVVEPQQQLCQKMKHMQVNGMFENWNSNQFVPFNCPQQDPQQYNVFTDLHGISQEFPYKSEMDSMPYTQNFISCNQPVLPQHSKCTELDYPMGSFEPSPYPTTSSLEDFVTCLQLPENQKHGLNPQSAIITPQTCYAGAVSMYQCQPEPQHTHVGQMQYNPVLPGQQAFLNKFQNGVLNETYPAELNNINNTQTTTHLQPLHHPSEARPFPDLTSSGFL
Sequence of Peroxisome proliferator-activated receptor gamma (Homo sapiens) (P37231 whole entry, looked up): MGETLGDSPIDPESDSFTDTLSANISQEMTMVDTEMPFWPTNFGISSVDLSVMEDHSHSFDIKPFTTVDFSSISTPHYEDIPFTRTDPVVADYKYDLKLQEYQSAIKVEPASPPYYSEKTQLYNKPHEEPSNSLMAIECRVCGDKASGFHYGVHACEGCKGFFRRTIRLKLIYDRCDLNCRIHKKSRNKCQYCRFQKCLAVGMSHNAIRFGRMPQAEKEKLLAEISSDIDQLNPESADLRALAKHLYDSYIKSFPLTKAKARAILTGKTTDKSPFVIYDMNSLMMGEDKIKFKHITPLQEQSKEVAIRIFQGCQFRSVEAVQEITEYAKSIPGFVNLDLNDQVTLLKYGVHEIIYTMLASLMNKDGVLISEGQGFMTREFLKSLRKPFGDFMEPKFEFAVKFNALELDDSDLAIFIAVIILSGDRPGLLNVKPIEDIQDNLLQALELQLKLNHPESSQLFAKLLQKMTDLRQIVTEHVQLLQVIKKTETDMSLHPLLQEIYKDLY
Sequence of Vitamin D3 receptor (Homo sapiens) (P11473 whole entry, looked up): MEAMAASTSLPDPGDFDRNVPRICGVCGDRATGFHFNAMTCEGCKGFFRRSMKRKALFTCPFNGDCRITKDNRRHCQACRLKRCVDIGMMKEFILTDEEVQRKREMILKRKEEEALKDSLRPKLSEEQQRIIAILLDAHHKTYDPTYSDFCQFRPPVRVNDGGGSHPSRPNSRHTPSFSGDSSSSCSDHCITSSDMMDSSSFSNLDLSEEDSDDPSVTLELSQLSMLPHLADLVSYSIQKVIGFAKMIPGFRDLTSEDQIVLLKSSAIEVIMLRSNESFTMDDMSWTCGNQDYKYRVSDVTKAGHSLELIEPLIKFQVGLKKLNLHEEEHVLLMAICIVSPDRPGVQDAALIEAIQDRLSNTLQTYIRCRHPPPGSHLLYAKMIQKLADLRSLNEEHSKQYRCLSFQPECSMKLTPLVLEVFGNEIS
Sequence of Bile acid receptor (Homo sapiens) (Q96RI1 whole entry, looked up): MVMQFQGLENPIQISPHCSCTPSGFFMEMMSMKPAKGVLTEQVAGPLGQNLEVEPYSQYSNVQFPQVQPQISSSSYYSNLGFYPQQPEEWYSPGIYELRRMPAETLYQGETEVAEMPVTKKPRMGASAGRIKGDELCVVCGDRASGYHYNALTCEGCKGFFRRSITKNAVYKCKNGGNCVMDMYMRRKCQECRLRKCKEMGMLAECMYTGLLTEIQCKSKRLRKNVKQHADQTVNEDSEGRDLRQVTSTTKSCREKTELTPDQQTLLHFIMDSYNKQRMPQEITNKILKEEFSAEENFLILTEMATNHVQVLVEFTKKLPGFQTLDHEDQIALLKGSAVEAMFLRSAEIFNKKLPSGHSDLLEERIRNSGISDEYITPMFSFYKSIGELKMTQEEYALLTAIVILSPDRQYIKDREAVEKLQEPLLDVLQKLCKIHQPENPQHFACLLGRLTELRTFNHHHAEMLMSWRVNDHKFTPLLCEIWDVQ
Sequence of Peroxisome proliferator-activated receptor delta (Homo sapiens) (Q03181 whole entry, looked up): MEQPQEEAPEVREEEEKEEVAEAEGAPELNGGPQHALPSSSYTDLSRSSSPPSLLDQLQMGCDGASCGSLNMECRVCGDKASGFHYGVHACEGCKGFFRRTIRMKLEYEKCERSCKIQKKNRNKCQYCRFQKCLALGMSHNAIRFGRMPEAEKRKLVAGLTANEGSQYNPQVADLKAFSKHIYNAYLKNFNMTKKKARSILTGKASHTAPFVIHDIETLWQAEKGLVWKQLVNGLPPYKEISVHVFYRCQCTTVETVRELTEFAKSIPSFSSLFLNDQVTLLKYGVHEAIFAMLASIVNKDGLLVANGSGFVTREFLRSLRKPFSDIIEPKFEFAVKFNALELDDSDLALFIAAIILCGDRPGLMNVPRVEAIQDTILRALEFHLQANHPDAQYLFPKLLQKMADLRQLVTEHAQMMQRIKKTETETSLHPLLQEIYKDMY

For `C=CCOc1ccccc1OCC(O)CNC(C)C` (stereo not given), the Potency entry in assay [1], in assay [2], in assay [3], in assay [4], in assay [5] and in [6] was “inactive” throughout. For the same compound, the Potency entry in assay [7], in assay [8], in [9], in assay [10], in [11] and in assay [12] was “inactive” in each case. Moreover, the Potency result in [13], in assay [14], in assay [15], in [16] and in assay [17] was “inactive” throughout. Moreover, in [18], the compound was classed as inactive.
For the compound `C/C=C/C(=O)CC`, the Potency entry in [1], in assay [2], in [3] and in [4] was “inactive” throughout. For the same compound, the ratio activity, negative = inhibition was 6.72% [at 13.2 µM] (inactive) in [19] and 2.27% [at 13.7 µM] (inactive) in [13]. Also, the results for the activation in assay [6], in [9] and in assay [11] were -1.61% [at 18.1 µM] (inactive), -0.278% [at 13.2 µM] (inactive) and 2.05% [at 13.2 µM] (inactive), respectively. The viability change, negative = cytotoxic is 0.863% [at 18.1 µM] (inactive) in assay [7], 3.59% [at 13.7 µM] (inactive) in assay [12] and 6.33% [at 13.2 µM] (inactive) in assay [20]. In addition, the activity change, negative = cytotoxicity in assay [10] is 2.34% [at 13.2 µM] (inactive); in assay [16], -0.419% [at 13.2 µM] (inactive).
With `O=C1CCC(=O)O1`, the Potency entry in [1], in assay [2], in assay [3], in assay [4], in assay [19] and in assay [6] was “inactive” each time. For the same compound, the Potency entry in assay [7], in [8], in [9], in assay [10], in [11] and in assay [13] was “inactive” in each case. Moreover, the Potency result in [14], in [20], in assay [15], in assay [16] and in assay [17] was “inactive” each time.
Take `O=C(Nc1ccccc1)c1ccccc1O`: the Potency result in assay [1], in assay [3], in assay [4], in assay [5], in assay [7] and in assay [8] was “inactive” in each case. In addition, the Potency entry in [9], in assay [11], in assay [12], in [13], in assay [20] and in [16] was “inactive” in each case. For the same compound, the Potency in assay [2] was 21.7 µM (active); in [6] it was 24.3 µM (active).
For `O=[N+]([O-])c1ccc2[nH]ncc2c1`, the Potency result in assay [1], in assay [2], in assay [3], in [4], in assay [19] and in assay [6] was “inactive” each time. The Potency result in assay [7], in assay [8], in assay [9], in assay [11], in [12] and in assay [13] was “inactive” throughout. Further, the Potency result in [20], in assay [16] and in assay [17] was “inactive” each time. For the same compound, the compound was classed as inactive in assay [18].
Turning to `CCOC(=O)C1=C[C@]2(CC)CCCN3CCc4c(n1c1ccccc41)[C@@H]32`, the Potency result in assay [1], in assay [3], in assay [4], in assay [19], in assay [6] and in [7] was “inactive” throughout. The Potency result in assay [8] and in assay [17] was “inactive” throughout. The Potency in assay [2] was 11.9 µM (active) and inactive.
Turning to `CCCCCCCCCCCC(=O)OC[C@@H](O)[C@H]1OC[C@H](OCCO)[C@H]1OCCO`, the Potency entry in assay [1], in assay [2], in assay [3], in assay [4], in assay [19] and in assay [7] was “inactive” in each case. Further, the Potency result in assay [8], in [11], in assay [16] and in assay [17] was “inactive” throughout.
On to `CC(CSC(=O)c1ccccc1)C(=O)N1C[C@@H](Sc2ccccc2)C[C@H]1C(=O)O` (stereo not given in full), for which the Potency result in assay [1], in assay [2], in assay [3], in assay [4], in assay [19] and in assay [6] was “inactive” in each case. Moreover, the Potency result in assay [7], in assay [8], in assay [9], in assay [11], in assay [12] and in assay [13] was “inactive” throughout. The Potency entry in assay [16] was “inactive”.
`COC(=O)c1ccc(I)cc1S(=O)(=O)NC(=O)Nc1nc(C)nc(OC)n1`: the Potency entry in [1], in assay [2], in assay [3], in assay [4], in assay [5] and in assay [6] was “inactive” in each case. Moreover, the Potency result in assay [7], in [8], in [9], in assay [12], in assay [20] and in assay [16] was “inactive” in each case. The Potency result in assay [17] was “inactive”. Further, the call in [18] was inactive.
